Source: PubChem BioAssay
Values without a mark were called inactive. The source made the active and inactive calls. Rule as the data show it, unless noted: active = inhibition above about 28%; inactive = the rest.

Tested on: not listed separately
Assay: StAR promoter reporter inhibitors, counter-screen for LRH-1 inverse agonist project, cell-based, luminescence, high throughput (AID 651611)
Settings: StAR promoter luciferase reporter counterscreen, at 3.6 µM, hits give high values

Which inhibition does the source give for `CC(C)C(=O)N1CCN(c2ccc(NC(=O)c3ccc([N+](=O)[O-])o3)cc2)CC1` here?
Its inhibition is 8.38%.

Which inhibition does the source give for `S=C(NCCc1ccccc1)Nc1cccc2cnccc12` here?
The inhibition was -5.25%.

Which inhibition does the source give for `CCn1c2ccccc2c2cc(/C=N/n3c(C)nnc3C)ccc21` here?
The inhibition was 27.4%.

For `COc1ccc(NC(=O)CSc2sc3c(O)cc(=O)[nH]c3c2C#N)c(OC)c1`, which inhibition is on record?
The inhibition was 1.46%.

With `O=C(c1ccc([N+](=O)[O-])o1)N1CCc2ccccc21` as the compound, how does the inhibition read?
Its inhibition is -6.72%.

Which inhibition does the source give for `CC(C)c1ccc(NC(=O)CSc2nc(=O)[nH]c3c2CCCC3)cc1` here?
Its inhibition is 16.1%.

Which inhibition does the source give for `COc1ccc(S(=O)(=O)Nc2ccc(CC#N)cc2)cc1` here?
The inhibition was -4.36%.

For `OC[C@@H]1CN(Cc2ccc(-c3ccccc3)cc2)C[C@H](n2cnc3c(NCc4ccco4)ncnc32)O1`, which inhibition is on record?
The inhibition was 22.7%.

With `CN1c2ccccc2C(C)(C)C12C=Nc1c(cc(N3CCOCC3)c3ccccc13)O2` (stereo not given) as the compound, how does the inhibition read?
Its inhibition is 9%.

Which inhibition does the source give for `O=C(COC(=O)c1ccc(Br)cc1)Nc1ccccc1Br` here?
Its inhibition is 9%.

Which inhibition does the source give for `COc1cc(N)c(Cl)cc1C(=O)OCC(=O)N1c2ccccc2NC(=O)C1(C)C` here?
The inhibition was 11.8%.

Which inhibition does the source give for `CCC(=O)N1CCN(c2ccc(Cl)cc2NC(=O)c2ccc([N+](=O)[O-])o2)CC1` here?
Its inhibition is 22.8%.

Which inhibition does the source give for `Cn1cccc1C(=O)OCC(=O)NCCCc1ccccc1` here?
Its inhibition is 3.25%.

With `Cc1cc(/C=N/n2cnnc2)c(C)n1-c1ccc(OCc2ccc(Cl)cc2)cc1` as the compound, how does the inhibition read?
The inhibition was -11%.

Which inhibition does the source give for `Cc1cc(N2CCN(c3nc4ccccc4s3)CC2)n2ncnc2n1` here?
The inhibition was 21.5%.

With `COc1cc(OC)cc(C(=O)N[C@H](C(=O)OCC(=O)Nc2ccc3c(c2)OCO3)C(C)C)c1` as the compound, how does the inhibition read?
The inhibition was 14.4%.

With `Cn1c2c(c(=O)n(C)c1=O)C(C(F)(F)F)(C(F)(F)F)N=C(CCC1CCCCC1)N2` as the compound, how does the inhibition read?
The inhibition was 29.6% (active).

For `Cc1cc(S(=O)(=O)NCc2ccncc2)c(C)cc1Br`, which inhibition is on record?
Its inhibition is -10.6%.

Which inhibition does the source give for `CSCc1c(C(=O)Nc2ccccc2N2CCOCC2)oc2ccccc12` here?
Its inhibition is 7.6%.

With `Cc1cc(OCC(=O)NCc2cccnc2)c2c(C)c(C)c(=O)oc2c1` as the compound, how does the inhibition read?
The inhibition was 9.8%.

For `COc1ccc(C(=O)Nc2cnccn2)cc1[N+](=O)[O-]`, which inhibition is on record?
The inhibition was -2.94%.

Which inhibition does the source give for `Fc1ccc(Br)cc1SCCc1ccncc1` here?
The inhibition was 1.89%.

With `CCC(C)n1c(SCC(=O)NCCc2ccc(S(N)(=O)=O)cc2)nc2ccsc2c1=O` (stereo not given) as the compound, how does the inhibition read?
Its inhibition is 10.6%.

For `O=C(Nc1ccc(F)cc1)C(c1cc2ccccc2o1)N1CCN(c2cccc(C(F)(F)F)n2)CC1` (stereo not given), which inhibition is on record?
Its inhibition is 11%.

For `COc1cc(C2CC(=O)c3c([nH]c(C(=O)OCCOC(C)C)c3C)C2)cc(OC)c1OC` (stereo not given), which inhibition is on record?
Its inhibition is 24.2%.

With `COc1ccc(/C=N/n2c(SC)nnc2-c2ccccc2)c(OC)c1OC` as the compound, how does the inhibition read?
Its inhibition is 53.5% (active).

Which inhibition does the source give for `Cc1ccc(NNC(N)=S)cc1Cl` here?
Its inhibition is 11.6%.

Which inhibition does the source give for `COc1ccc(N2CCN(C(=O)CSc3nnc(-c4cc5ccccc5cc4O)n3C)CC2)cc1` here?
Its inhibition is 19.8%.

With `Cc1ccc(/C=C/S(=O)(=O)NCC(=O)OCC(=O)Nc2c(F)cccc2F)cc1` as the compound, how does the inhibition read?
The inhibition was 26.3%.

With `CCN(CC)CC(=O)Nc1ccc(-c2nc3cc(NC(=O)CN(CC)CC)ccc3o2)cc1` as the compound, how does the inhibition read?
Its inhibition is -9.81%.

For `COC(=O)c1ccc(NC(=O)CN2CCN(S(=O)(=O)c3cc(Cl)ccc3OC)CC2)cc1`, which inhibition is on record?
Its inhibition is 9.56%.

Which inhibition does the source give for `CCc1ccccc1NC(=O)CSc1nnc([C@@H](NC(=O)OC(C)(C)C)C(C)CC)o1` (stereo not given in full) here?
Its inhibition is -3.97%.

With `CS(=O)(=O)N1Cc2cc(C(=O)NCC3CC3)nc(-c3cccc(-c4cccnc4)c3)c2[C@@H]1CCO` as the compound, how does the inhibition read?
The inhibition was 8.47%.

Which inhibition does the source give for `Cc1cccc(NC(=O)COC(=O)Cc2cccs2)c1C` here?
The inhibition was 0.39%.

For `NC(=O)COc1ccc2c3c(c(=O)oc2c1)CCCCC3`, which inhibition is on record?
Its inhibition is -1.98%.

Which inhibition does the source give for `COCCSc1ccccc1C(=O)NCc1ccc2c(c1)OCO2` here?
Its inhibition is 6.49%.

Which inhibition does the source give for `Cc1cc(-c2nnc(SCC(=O)Nc3cccc(C)c3C)n2N)n[nH]1` here?
Its inhibition is 5.59%.

With `CCc1ccccc1NC(=O)CSc1nnc([C@@H](NC(=O)OC(C)(C)C)C(C)C)o1` as the compound, how does the inhibition read?
The inhibition was 5.95%.

With `CC1(c2ccc3ccccc3c2)NC(=O)N(CC(=O)N2CCN(Cc3ccc(C#N)cc3)CC2)C1=O` (stereo not given) as the compound, how does the inhibition read?
The inhibition was 32.1% (active).

With `Cc1cc(OCC(=O)Nc2nccs2)c2c(C)cc(=O)oc2c1` as the compound, how does the inhibition read?
Its inhibition is 16.2%.

Biological target: Nuclear receptor subfamily 5 group A member 2 (Homo sapiens) (UniProt O00482)
Assay: LRH-1 (NR5A2) inverse agonists, retest, confirmation, cell-based, luminescence (AID 651613; in the data active = inhibition above about 42%;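 also: HEK293T cells co-transfected with LRH-1 and StAR promoter luciferase reporter; 0% = vehicle wells and 100% = parental cells lacking receptor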)
Settings: cell-based LRH-1 luciferase reporter, inverse agonism; at 3.6 µM; hits give high values

Nuclear receptor subfamily 5 group A member 2 (Homo sapiens), sequence (O00482 whole entry, looked up): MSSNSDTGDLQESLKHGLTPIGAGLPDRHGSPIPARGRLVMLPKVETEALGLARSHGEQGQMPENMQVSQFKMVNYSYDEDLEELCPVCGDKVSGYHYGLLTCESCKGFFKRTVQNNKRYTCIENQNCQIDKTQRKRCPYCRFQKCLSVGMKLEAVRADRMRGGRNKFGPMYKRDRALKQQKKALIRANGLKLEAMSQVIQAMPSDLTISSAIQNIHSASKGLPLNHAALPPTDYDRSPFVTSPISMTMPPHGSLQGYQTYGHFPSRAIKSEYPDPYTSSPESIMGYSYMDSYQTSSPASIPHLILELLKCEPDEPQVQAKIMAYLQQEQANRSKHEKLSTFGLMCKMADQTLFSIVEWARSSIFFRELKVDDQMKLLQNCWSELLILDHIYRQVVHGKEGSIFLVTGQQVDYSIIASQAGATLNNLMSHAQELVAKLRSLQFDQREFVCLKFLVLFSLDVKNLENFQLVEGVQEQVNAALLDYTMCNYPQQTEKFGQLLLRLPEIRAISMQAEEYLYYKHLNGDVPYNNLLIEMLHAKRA

With `CC(C)C(=O)N1CCN(c2ccc(NC(=O)c3ccc([N+](=O)[O-])o3)cc2)CC1` as the compound, how does the inhibition read?
The inhibition was 59.5% (active).

Which inhibition does the source give for `S=C(NCCc1ccccc1)Nc1cccc2cnccc12` here?
The inhibition was 45.1% (active).

For `CCn1c2ccccc2c2cc(/C=N/n3c(C)nnc3C)ccc21`, which inhibition is on record?
Its inhibition is 26.4%.

Which inhibition does the source give for `COc1ccc(NC(=O)CSc2sc3c(O)cc(=O)[nH]c3c2C#N)c(OC)c1` here?
Its inhibition is 48.8% (active).

Which inhibition does the source give for `O=C(c1ccc([N+](=O)[O-])o1)N1CCc2ccccc21` here?
Its inhibition is 51.8% (active).

With `CC(C)c1ccc(NC(=O)CSc2nc(=O)[nH]c3c2CCCC3)cc1` as the compound, how does the inhibition read?
Its inhibition is 58.5% (active).

For `COc1ccc(S(=O)(=O)Nc2ccc(CC#N)cc2)cc1`, which inhibition is on record?
Its inhibition is 31.7%.

With `OC[C@@H]1CN(Cc2ccc(-c3ccccc3)cc2)C[C@H](n2cnc3c(NCc4ccco4)ncnc32)O1` as the compound, how does the inhibition read?
Its inhibition is 63.7% (active).

Which inhibition does the source give for `CN1c2ccccc2C(C)(C)C12C=Nc1c(cc(N3CCOCC3)c3ccccc13)O2` (stereo not given) here?
Its inhibition is 19.1%.

With `O=C(COC(=O)c1ccc(Br)cc1)Nc1ccccc1Br` as the compound, how does the inhibition read?
Its inhibition is 50.5% (active).

For `COc1cc(N)c(Cl)cc1C(=O)OCC(=O)N1c2ccccc2NC(=O)C1(C)C`, which inhibition is on record?
Its inhibition is 19.4%.

For `CCC(=O)N1CCN(c2ccc(Cl)cc2NC(=O)c2ccc([N+](=O)[O-])o2)CC1`, which inhibition is on record?
Its inhibition is 64.7% (active).

For `Cn1cccc1C(=O)OCC(=O)NCCCc1ccccc1`, which inhibition is on record?
The inhibition was 54% (active).

Which inhibition does the source give for `Cc1cc(/C=N/n2cnnc2)c(C)n1-c1ccc(OCc2ccc(Cl)cc2)cc1` here?
Its inhibition is 27.8%.

With `Cc1cc(N2CCN(c3nc4ccccc4s3)CC2)n2ncnc2n1` as the compound, how does the inhibition read?
Its inhibition is 52.4% (active).

Which inhibition does the source give for `COc1cc(OC)cc(C(=O)N[C@H](C(=O)OCC(=O)Nc2ccc3c(c2)OCO3)C(C)C)c1` here?
Its inhibition is 48.1% (active).

Which inhibition does the source give for `Cn1c2c(c(=O)n(C)c1=O)C(C(F)(F)F)(C(F)(F)F)N=C(CCC1CCCCC1)N2` here?
Its inhibition is 41.9% (active).

With `Cc1cc(S(=O)(=O)NCc2ccncc2)c(C)cc1Br` as the compound, how does the inhibition read?
The inhibition was 39%.

With `CSCc1c(C(=O)Nc2ccccc2N2CCOCC2)oc2ccccc12` as the compound, how does the inhibition read?
The inhibition was 65.9% (active).

Which inhibition does the source give for `Cc1cc(OCC(=O)NCc2cccnc2)c2c(C)c(C)c(=O)oc2c1` here?
The inhibition was 61.8% (active).

Which inhibition does the source give for `COc1ccc(C(=O)Nc2cnccn2)cc1[N+](=O)[O-]` here?
Its inhibition is 35.3%.

Which inhibition does the source give for `Fc1ccc(Br)cc1SCCc1ccncc1` here?
Its inhibition is 45.7% (active).

For `CCC(C)n1c(SCC(=O)NCCc2ccc(S(N)(=O)=O)cc2)nc2ccsc2c1=O` (stereo not given), which inhibition is on record?
Its inhibition is 48.7% (active).

For `O=C(Nc1ccc(F)cc1)C(c1cc2ccccc2o1)N1CCN(c2cccc(C(F)(F)F)n2)CC1` (stereo not given), which inhibition is on record?
Its inhibition is 24.9%.

With `COc1cc(C2CC(=O)c3c([nH]c(C(=O)OCCOC(C)C)c3C)C2)cc(OC)c1OC` (stereo not given) as the compound, how does the inhibition read?
The inhibition was 40%.

Which inhibition does the source give for `COc1ccc(/C=N/n2c(SC)nnc2-c2ccccc2)c(OC)c1OC` here?
The inhibition was 41.2% (active).

For `Cc1ccc(NNC(N)=S)cc1Cl`, which inhibition is on record?
Its inhibition is 53.4% (active).

Which inhibition does the source give for `COc1ccc(N2CCN(C(=O)CSc3nnc(-c4cc5ccccc5cc4O)n3C)CC2)cc1` here?
Its inhibition is 59% (active).

Which inhibition does the source give for `Cc1ccc(/C=C/S(=O)(=O)NCC(=O)OCC(=O)Nc2c(F)cccc2F)cc1` here?
Its inhibition is 52% (active).

Which inhibition does the source give for `CCN(CC)CC(=O)Nc1ccc(-c2nc3cc(NC(=O)CN(CC)CC)ccc3o2)cc1` here?
Its inhibition is 42.5% (active).

With `COC(=O)c1ccc(NC(=O)CN2CCN(S(=O)(=O)c3cc(Cl)ccc3OC)CC2)cc1` as the compound, how does the inhibition read?
Its inhibition is 60.3% (active).

With `CCc1ccccc1NC(=O)CSc1nnc([C@@H](NC(=O)OC(C)(C)C)C(C)CC)o1` (stereo not given in full) as the compound, how does the inhibition read?
Its inhibition is 39.5%.

For `CS(=O)(=O)N1Cc2cc(C(=O)NCC3CC3)nc(-c3cccc(-c4cccnc4)c3)c2[C@@H]1CCO`, which inhibition is on record?
The inhibition was 49.4% (active).

For `Cc1cccc(NC(=O)COC(=O)Cc2cccs2)c1C`, which inhibition is on record?
Its inhibition is 53.8% (active).

For `NC(=O)COc1ccc2c3c(c(=O)oc2c1)CCCCC3`, which inhibition is on record?
Its inhibition is 40.5%.

With `COCCSc1ccccc1C(=O)NCc1ccc2c(c1)OCO2` as the compound, how does the inhibition read?
Its inhibition is 39.5%.

With `Cc1cc(-c2nnc(SCC(=O)Nc3cccc(C)c3C)n2N)n[nH]1` as the compound, how does the inhibition read?
The inhibition was 53.3% (active).

Which inhibition does the source give for `CCc1ccccc1NC(=O)CSc1nnc([C@@H](NC(=O)OC(C)(C)C)C(C)C)o1` here?
Its inhibition is 45.9% (active).

For `CC1(c2ccc3ccccc3c2)NC(=O)N(CC(=O)N2CCN(Cc3ccc(C#N)cc3)CC2)C1=O` (stereo not given), which inhibition is on record?
Its inhibition is 66.1% (active).

Which inhibition does the source give for `Cc1cc(OCC(=O)Nc2nccs2)c2c(C)cc(=O)oc2c1` here?
Its inhibition is 66.6% (active).
